These results are taken from PubChem BioAssay (EPA / NIEHS).

Structures are written as SMILES. Records with an inconclusive call do not appear. Calls of active or inactive are those of the source. Rule for the calls: active = hit-call score of the fitted dose curve at least 0.9, where 1 is the maximum; inconclusive = response in the unintended direction; inactive = score below 0.9.

Sequence of Cellular tumor antigen p53 (Homo sapiens) (P04637 whole entry, looked up): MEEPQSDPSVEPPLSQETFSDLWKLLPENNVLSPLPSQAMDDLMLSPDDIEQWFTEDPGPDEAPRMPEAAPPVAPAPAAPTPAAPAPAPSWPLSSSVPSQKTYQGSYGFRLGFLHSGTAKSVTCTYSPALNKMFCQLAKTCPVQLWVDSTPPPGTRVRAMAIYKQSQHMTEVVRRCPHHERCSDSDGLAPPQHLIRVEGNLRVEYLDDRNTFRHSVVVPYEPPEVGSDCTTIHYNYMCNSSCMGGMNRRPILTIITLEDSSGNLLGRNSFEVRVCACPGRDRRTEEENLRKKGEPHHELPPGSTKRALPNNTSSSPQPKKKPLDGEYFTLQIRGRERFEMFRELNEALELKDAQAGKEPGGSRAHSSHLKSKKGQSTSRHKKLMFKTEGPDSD

The assay has as its target Cellular tumor antigen p53 (Homo sapiens) (UniProt P04637). Briefly: TOX21_p53_BLA_p5_ratio: Tox21 HCT-116 p53 Agonism Beta-lactamase Assay, Ratio, Phase 5 (AID 2283599). An outline of the steps: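 HCT-116 cells carrying a p53-inducible beta-lactamase reporter were seeded at 4000 cells/well and dosed after 5 h with compound in DMSO (217-fold dilution). After 16 h at 37C, CCF4-AM substrate was added for 2 h, and the 460/530 nm emission ratio was scored as gain-of-signal versus DMSO.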
Turning to `CCC(C)(Oc1ccc(C2(c3ccc(OC(C)(CC)C(=O)O)cc3)CCCCC2)cc1)C(=O)O` (stereo not given), the outcome was inactive.

As to `CN(C)CC[C@@H](c1ccc(Cl)cc1)c1ccccn1`, the outcome was inactive.

For the compound `O=C[C@H](O)[C@@H](O)[C@H](O[C@H]1O[C@H](CO)[C@@H](O[C@H]2O[C@H](CO)[C@@H](O)[C@H](O)[C@H]2O)[C@H](O)[C@H]1O)[C@H](O)CO`, the outcome was inactive.

Take `Cl/C(=C\n1cncn1)c1ccc(Cl)cc1Cl`: the result was inactive.

`Cc1cc(NC(=O)C2=C(O)c3ccccc3S(=O)(=O)N2C)no1`: the outcome was inactive.

For `COc1ccc(C=NNC(=O)c2ccncc2)c(C(=O)O)c1OC`, the result was inactive.

Turning to `CC(C)CCC[C@@H](C)[C@H]1CC[C@H]2[C@@H]3CC[C@@H]4C[C@H](O)CC[C@]4(C)[C@H]3CC[C@]12C`, the result was inactive.

`O=C1c2ccccc2C(=O)C1c1ccc(F)cc1`: the result was inactive.

Consider `CCN(CC)CCOC(=O)C1(c2ccccc2)CCCC1`, for which the outcome was inactive.

In the case of `Nc1ccc2cc(S(=O)(=O)O)ccc2c1`, the outcome was inactive.

Take `CCc1ccc(CC)cc1`: the result was inactive.

Take `C1CSCCS1`: the result was inactive.

`CCn1ccnc1CC1COc2ccccc2O1` (stereo not given): the result was inactive.

`COc1ccc(C(=O)NCc2ccc(OCCN(C)C)cc2)cc1OC`: the outcome was inactive.

On to `O=C1NC(=O)[C@H]2[C@@H]1[C@@H]1C=C[C@H]2C1`, for which the result was inactive.

For `Nc1cccc([N+](=O)[O-])c1`, the result was inactive.

Regarding `Nc1nc(-c2ccc([N+](=O)[O-])cc2)cs1`, the result was inactive.

As to `CCC(CO)(CO)CO`, the outcome was inactive.

As to `Brc1cc2ccccc2c2ccccc12`, the outcome was inactive.

Regarding `CCc1ccc(C(=O)C(C)CN2CCCCC2)cc1` (stereo not given), the outcome was inactive.
